Only some compounds are listed: those with a hit (about 7.7% of all), similar ones and a draw of the others.
HCMV inh: qHTS Assay for inhibitors of the human cytomegalovirus (HCMV); 410,000 compounds, 4.5% hits; HFF cells, HCMV-luciferase reporter, 72 h; hits give low values; activity change, negative = inhibition, % at 57.5 µM; in the data active = activity change below about -60%; inconclusive = no clear call, values can overlap the other calls; inactive = above about -39%
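Compounds were evaluated in HFFs infected with an HCMV luciferase reporter virus (MOI 1 PFU/cell). Luciferase in lysates collected 72 h post infection served as the replication measure.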
FMDV antiviral: High Throughput Screening for Foot and Mouth Disease Virus Antivirals. FMDV antiviral cell-based qHTS. Potency, µM (doses to about 57.9 µM), for inactives: at the top dose activity change, negative = inhibition, most hits filed as inhibitors. 410,000 compounds, 1.2% hits. AID 1159524, 2015; calls by dose curve; tested in HEK293T cells; note: read-out not given here; potency is the fitted concentration of half-maximal effect; nearly all actives have a fitted effect of over 45% in size
TbPYK inhibitor: qHTS of Trypanosoma Brucei Inhibitors. pyruvate kinase (Trypanosoma brucei), Q57TT1. TbPYK enzyme, Kinase-Glo Plus ATP luminescence, 45 min. Potency, µM (top dose mostly 76.8 µM), for inactives: at the highest dose activity, negative = inhibition, usual class: inhibitors. 410,000 compounds, 0.12% hits; note: potency is the fitted concentration of half-maximal effect; nearly all actives have a fitted effect of over 50% in size
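Glycolytic pyruvate kinase of T. brucei was incubated with substrate, test compound and 130 uM ADP for 45 minutes at room temperature. Luminescent Kinase-Glo Plus signal was measured after 10 minutes.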
Sm TGR inh: qHTS Assay for the Inhibitors of Schistosoma Mansoni Peroxiredoxins. Schistosoma mansoni thioredoxin glutathione reductase (TGR), Q962Y6. AID 485364, 2010. 360,000 compounds, 3% hits. Potency, µM (top dose mostly 114 µM), for inactives: at the top dose activity change, negative = inhibition, usual class: inhibitors. purified TGR, DTNB reduction, TNB absorbance 405 nm; note: potency is the fitted concentration of half-maximal effect; nearly all actives have a fitted effect of over 60% in size
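TGR 20 nM + NADPH 100 uM (dispensed conc.), cpd preinc 15 min RT; start with NADPH (500 uM addition) then DTNB (15 mM addition). Kinetic TNB absorbance, 405 nm filter. Four-parameter Hill fit across titration.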
RE007 growth inh: qHTS Assay for Inhibitors of the HIV-1 protein Vpr; S. pombe RE007 Vpr strain, BacTiter-Glo ATP luminescence, 24 h; Potency, µM (top dose mostly 92.2 µM), for the others: top-dose activity change, negative = less growth, most hits filed as inhibitors; 360,000 compounds, 0.21% hits; AID 651644, 2012; active = well fitted falling curve with a large enough effect; inconclusive = small, poorly fitted or top-dose-only effect; inactive = no such curve, though single readings can be large or run the other way; note: potency is the fitted concentration of half-maximal effect; nearly all actives have a fitted effect of over 50% in size
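Fission yeast RE007 carrying one integrated HIV-1 vpr copy, seeded at OD 0.01 in PMG+AL medium with 23 nL pinned compound. Grown 24 h at 30 degrees; viability read by BacTiter-Glo luminescence after 5 min.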
Giardia FBPA inh: qHTS Assay for Inhibitors of Fructose-1,6-bisphosphate Aldolase from Giardia Lamblia | A8B2U2 | purified Giardia FBPA | Potency, µM (highest dose often 59.6 µM), inactives show at the top dose activity, negative = inhibition, usual class: inhibitors | 290,000 compounds, 0.71% hits | AID 2451, 2010; note: potency is the fitted concentration of half-maximal effect; nearly all actives have a fitted effect of over 55% in size
Target sequence (A8B2U2 whole entry, looked up): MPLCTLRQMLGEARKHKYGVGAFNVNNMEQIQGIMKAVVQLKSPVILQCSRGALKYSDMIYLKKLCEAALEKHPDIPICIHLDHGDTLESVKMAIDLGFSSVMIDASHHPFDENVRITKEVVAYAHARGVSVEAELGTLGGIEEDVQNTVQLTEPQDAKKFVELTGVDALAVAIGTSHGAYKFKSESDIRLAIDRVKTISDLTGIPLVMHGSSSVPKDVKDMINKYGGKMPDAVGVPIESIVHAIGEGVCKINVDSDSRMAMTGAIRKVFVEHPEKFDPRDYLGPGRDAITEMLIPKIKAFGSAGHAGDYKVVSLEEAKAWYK
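40 nM FBPA preincubated 10 min at RT with compound (up to 57.5 uM final), then substrate plus GAPDH/TPI/NAD/arsenate coupling and diaphorase/resazurin added. Fluorescence read after 20 min at RT, 525/598 nm.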
Active calls of the source: *; u = inconclusive; x = not tested or not shown; [ ] = dose if it differs, or a comment. Unless noted, calls come from the whole dose curve; as a rule, active = well fitted curve in the direction sought with a large enough effect; inconclusive = small, poorly fitted or top-dose-only effect, or another doubt; inactive = no such curve, though single readings can be large; an effect the other way counts as inactive or inconclusive. % is set by controls: 0 for no effect and ±100 for the full control effect.

SMILES	HCMV inh	FMDV antiviral	TbPYK inhibitor	Sm TGR inh	RE007 growth inh	Giardia FBPA inh
CN1CCN(c2ccc(NC(=O)c3ccc(-c4ccc(Br)cc4)o3)cc2)CC1	-32.6	-17.7%	-2.2%	-7.1%	-26.0%	1.3%
CC(C)Cn1c(N)c(C(=O)COC(=O)CC23CC4CC(CC(C4)C2)C3)c(=O)n(C)c1=O	-66.7*	12.6µM*	5.2%	8.6%	-2.8%	-10.2%
Cn1nccc1C(=O)Nc1ccc(Cl)cc1	16.5	x	-9.8%	10.8%	-15.1%	-0.7%
O=C(CSc1ncc2c(n1)-c1cc(Cl)ccc1N(Cc1ccccc1)S2(=O)=O)Nc1ccc(F)cc1F	-98.1*	u	-2.8%	-25.8%	x	x
COc1ccc(/C=C2\SC(=S)N(CCC(=O)N3CCCCC3CCO)C2=O)cc1 (centres undefined)	-84.0*	u	0.0%	-9.5%	-6.2%	10.0%
O=S(Cc1ccc(Br)cc1)Cc1nnc(SCc2c(Cl)cccc2Cl)n1-c1ccccc1 (centres undefined)	u	28.2µM*	7.8%	-0.3%	-23.4%	-2.8%
CCOC(=O)C(Cc1ccccc1)C1(C)Oc2ccccc2O1 (centres undefined)	u	-8.1%	x	x	12.1%	x
Cc1ccc(N2C(=O)CC(Sc3nc4ccccc4o3)C2=O)cc1Cl (centres undefined)	31.2	-9.2%	-0.9%	12.6µM*	10µM*	-8.4%
Cc1ccc(N2C(=O)NC(=O)/C(=C\C=C\c3ccco3)C2=O)cc1	-99.7*	20µM*	-28.4%	11.2µM*	14.7%	-3.9%
COC(=O)c1ccc(OCCOc2ccccc2)cc1	24.5	18.8%	3.3%	-1.6%	7.6%	1.6%
CCc1ccc(NC(=O)CC2C(=O)OCCN2CC)cc1 (centres undefined)	9.0	-3.6%	-7.2%	14.1µM*	x	x
CCCOc1ccc(N2C(=O)CC(NCC#N)C2=O)cc1 (centres undefined)	-0.2	-13.7%	-0.7%	1.1%	3.8%	7.4%
Cc1nn(Cc2ccc(Cl)cc2Cl)c(C)c1NC(=O)c1sc2ccccc2c1Cl	-29.0	-28.1%	1.3%	u	-6.6%	6.7%
COc1cc([C@@H]2Oc3cc(C4Oc5cc(O)cc(O)c5C(=O)[C@H]4O)ccc3O[C@H]2CO)ccc1O (some centres undefined)	x	-20.6%	4.5%	44.7µM*	18.5%	x
CCC(c1nnnn1Cc1ccco1)N1CCC(C(N)=O)CC1 (centres undefined)	17.9	-8.9%	6.0%	0.0%	4.4%	6.1%
CCCc1nc(SCC(=O)N2CCCC2)c2ccccc2n1	-89.2*	u	3.6%	8.7%	-5.2%	7.2%
CC1(C)CC(=O)C(C(C2=C(O)CC(C)(C)CC2=O)c2ccc(Br)s2)C(=O)C1 (centres undefined)	-6.7	5.62µM*	u	10µM*	u	-0.7%
COc1cccc(N2CCN(Cc3nc4scc(-c5ccccc5)c4c(=O)[nH]3)CC2)c1	-61.5*	u	2.1%	-1.4%	18.9%	-4.5%
CCOC(=O)C1(Cc2ccccc2C)CCCN(S(=O)(=O)c2cccnc2)C1 (centres undefined)	-92.5*	-23.3%	-1.7%	-6.5%	3.9%	-8.8%
Cc1cccc(CC(=O)N[C@@H](Cc2ccccc2)C(O)c2nc3ccccc3[nH]2)c1 (some centres undefined)	-9.2	x	x	x	x	x
COc1ccc(NC(=O)CN2C(=O)C(c3ccc(C)cc3)=NC23CCCCCC3)cc1Cl	-22.5	-0.9%	2.6%	9.4%	x	x
Cc1ccc(-c2csc3ncnc(N4CCN(C(=O)c5ccccc5)CC4)c23)cc1	-70.2*	25.1µM*	-0.3%	-5.8%	11.1%	2.6%
O=[N+]([O-])c1ccc(CN2CCN(c3nc4ccccc4s3)CC2)cc1	u	-10.1%	2.5%	u	6.3%	-4.9%
Cc1ccc(S(=O)(=O)N2CCCCC2)cc1NC(=O)Cn1cnnn1	-6.0	-14.8%	-3.0%	15.4%	-0.4%	2.2%
COc1cc(/C=C/c2ccc3cccc(O)c3n2)c(Br)cc1O	-98.3*	x	x	-10.4%	x	6.9%
SMILES	HCMV inh	FMDV antiviral	TbPYK inhibitor	Sm TGR inh	RE007 growth inh	Giardia FBPA inh
Cc1c(N)cc[n+](CC(=O)c2ccccc2)c1C	-76.3*	-11.5%	-5.9%	-28.9%	-24.6%	4.9%
COC(=O)c1cc(-c2ccc(C)o2)nc2ccccc12	-2.6	-1.5%	22.4µM*	u	11.2µM*	-14.7%
CCOc1ccc(NC(=S)N(CCCN2CCOCC2)Cc2cn(C)c3ccccc23)cc1	-92.5*	4.0%	0.6%	-4.2%	-6.2%	1.5%
C[C@@H]1CN([C@H](C)CO)C(=O)c2cc(NC(=O)Nc3ccccc3)ccc2O[C@@H](C)CCCCO[C@H]1CN(C)S(C)(=O)=O	10.4	x	x	x	x	x
O=S1(=O)C2CC3CCC2(CN1Cc1cccc(F)c1)O3 (centres undefined)	x	x	x	x	x	8.7%
CCNC(=O)C1(C)CCCN(Cc2ccc(-c3ccccn3)cc2)C1 (centres undefined)	-100.1*	-15.9%	-2.3%	x	-15.9%	x
Cc1cc(S(=O)(=O)N2CCCCC2)ccc1OCC(=O)N1CCCC1	u	-15.2%	3.4%	2.4%	-16.3%	-2.6%
Nc1ccc(S(=O)(=O)Nc2nccc(/C=C/c3cccc([N+](=O)[O-])c3)n2)cc1	-28.7	-26.8%	2.0%	x	-1.1%	x
COc1ccccc1NC(=O)c1ccc(NC(=O)CSc2nncn2C)cc1	-0.3	-22.8%	4.5%	-12.1%	17.0%	0.6%
CC(C)Sc1ncc(Cl)c(C(=O)Nc2ccc(S(=O)(=O)N3CCCCC3)cc2)n1	-39.2	-26.2%	3.2%	3.5%	x	x
COc1cc(CN2CCN(Cc3ccc4cc(F)ccc4n3)CC2CCO)cc(OC)c1 (centres undefined)	23.9	37.3%	1.7%	39.8µM*	-2.5%	u
O=C(CCCCn1c(=O)[nH]c2ccsc2c1=O)N1CCN(c2cccc(Cl)c2)CC1	-69.5*	u	-6.1%	-0.6%	x	x
Cc1cccc(-c2nc3c4ccccc4nc(N4CCN(c5ccccc5F)CC4)n3n2)c1	6.7	23.0%	6.2%	-0.8%	x	x
CCC(C)C(=O)Nc1nc(-c2ccc3c(c2)NC(=O)CO3)cs1 (centres undefined)	65.7	-18.6%	-4.0%	-13.2%	20.9%	-18.1%
COc1ccc(C2c3c(-c4ccccc4)n[nH]c3C(=O)N2c2ccc(C(=O)O)cc2)c(OC)c1 (centres undefined)	-1.5	-8.0%	-4.7%	8.2%	x	x
Cc1oc(-c2ccccc2F)nc1CS(=O)CC(=O)NC1CCCC1 (centres undefined)	-25.2	25.4%	-10.8%	14.1µM*	-9.9%	1.0%
C#CCOCCOCCOCCNc1nc(N2CCN(C(=O)C([C@@H](C)CC)n3cc(C(N)CC(C)C)nn3)CC2)nc(N2CCN(C(=O)[C@H](CCC(=O)O)n3cc(C(N)[C@H](C)CC)nn3)CC2)n1 (some centres undefined)	-28.2	-19.2%	5.0%	-25.0%	5.1%	-5.8%
CCOc1ccc(C(=O)c2cc([N+](=O)[O-])ccc2N2CCOCC2)cc1	-90.3*	u	-2.9%	5.1%	-13.7%	1.2%
